From PubChem
Cardio protect = myocardial damage modulation in H9c2 cells | H9c2 cardiomyocytes, H2O2 injury protection, ATPLite, 2 h | protection from H2O2 cell death, % at 20 µM | 360,000 compounds, 0.63% hits;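 active means compounds giving at least 50% protection of heart cells from peroxide-induced death in the single-dose screen, raw or plate-pattern-corrected value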;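 further: 0% = DMSO wells with peroxide and 100% = DMSO wells without peroxide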
SKN-1 inh = blocks SKN-1 activity in C. elegans | C. elegans VP596 Pgst-4::GFP/RFP ratio, acrylamide-induced, 24 h | inhibition, % at 21.8 µM | 360,000 compounds, 0.49% hits;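 active means interference check ratio from 0.5 to 1.5 plus GFP to RFP signal ratio inhibition reaching or exceeding a fixed threshold, cut at about 30% in these data, passing the limit was not always enough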
CRFBP-R2 block = antagonists of CRF-binding protein/CRF-R2 receptor complex | HEK293 CRF-R2/CRF-BP, CRF-induced calcium fluorescence | 350,000 compounds, 0.59% hits | inhibition, % at 11.8 µM;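 active means inhibition of the ligand-induced calcium signal above about 50% at the single tested concentration, limit read from the data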
CRFR2-BP ag = CRF-BP/CRF-R2 complex agonism | HEK293 CRF-R2/CRF-BP, calcium dye fluorescence (FLIPR); percent of saturating CRF peptide response | activation, % at 13.2 µM | 350,000 compounds, 0.46% hits | AID 588473;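 active means activation of at least 50%, plus an integration ratio under a set limit after plate pattern correction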;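 further: plate controls were neutral control wells without compound for no effect and CRF at EC100 for full effect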
TAG inh = inhibitors of triacylglycerol accumulation; 230,000 compounds, 0.66% hits; AID 651582; inhibition, % at 12.5 µM; H9c2 cells, Nile Red lipid (TAG) fluorescence; cells loaded with 200 µM oleic acid;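 active means pattern-corrected inhibition of lipid staining of at least 50% with the nuclear-stain viability signal not falling by more than 50%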;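 further: 0% = DMSO wells and 100% = triacsin C control wells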
hiPSC survival = enhancers of human iPSC single-cell survival. survival enhancement, % at 20 µM. hiPSC single-cell survival, ATPlite luminescence; 100% = ROCK inhibitor wells, 0% = DMSO. 360,000 compounds, 0.044% hits. AID 602274; in the data active means survival enhancement above about 18%;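 further: cells exposed to compounds for 16 hours before the ATP read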
* hit, by the source's call; . = no result shown. Most compounds without a hit are left out; they make up all but 2.5% or so of the library.

SMILES	Cardio protect	SKN-1 inh	CRFBP-R2 block	CRFR2-BP ag	TAG inh	hiPSC survival
CCc1nc2c(OCc3ccc(F)c(F)c3)cccn2c1N(C)C(=O)c1cccs1	4	8	.	.	-8	2
O=C1NC(Cc2ccc(O)cc2)c2nc3ccc(F)cc3c(=O)n2-c2cc(Cl)ccc21 (stereo unspecified)	32	-10	4	-2	-6	0
O=C(c1cc(-c2ccccc2)on1)N1CCc2ccccc2C1	-2	37*	-35	4	.	1
CCOc1ccc(CCNC(=O)CN2C(=O)NC3(CCCCC3)C2=O)cc1OCC	-2	9	0	-2	42	0
Cc1cc(C)cc(OCC(=O)NNC(=O)c2ccccn2)c1	78*	12	-6	0	9	-2
COc1ccc(NC(=S)NNC(=O)C2CC2c2ccc(C)cc2)cc1 (stereo unspecified)	5	3	-5	-3	.	-1
CN(c1ccccc1)S(=O)(=O)c1ccc(C(=O)NCc2ccccc2F)cc1	13	-7	-12	2	5	1
COc1ccccc1C/C(N)=N/OC(=O)COc1ccc(C)cc1C	-4	13	54*	-2	.	4
Cc1ccc(C(=O)N2CCN(Cc3nc4sc5c(c4c(=O)[nH]3)CCCC5)CC2)cc1	5	2	-36	-1	.	0
CCCn1nc(-c2ccccc2)c2nc3ccccc3nc21	.	.	-43	106*	.	.
Cc1ccc(N2C(=O)c3ccccc3NC2c2ccccc2O)cc1 (stereo unspecified)	-6	-7	-14	0	.	0
Nc1nonc1-n1nnc(C(=O)N/N=C/c2ccccn2)c1CNc1ccccc1	50*	6	4	0	.	0
Fc1ccc(-c2csc(N3CCSCC3)n2)cc1	-6	41*	-10	-2	9	-1
O=C(NCc1ccccc1)C(c1cc2ccccc2o1)n1c(=O)c(-c2ccccc2)nc2ccccc21 (stereo unspecified)	.	-11	.	.	.	.
COc1ccc(-c2cc(C(=O)Nc3nc4c(C)cccc4s3)c3ccccc3n2)cc1OC	14	5	9	0	.	-1
O=C(c1ccco1)N(Cc1cccc([N+](=O)[O-])c1)c1ccc(Br)cc1	-6	23	82*	-1	.	0
Cc1ccc(S(=O)(=O)N2CCN(C(=O)COc3ccc(C)nc3[N+](=O)[O-])CC2)c(C)c1	10	11	78*	-1	4	-1
COc1ccccc1N/N=C/c1c(CO)cnc(C)c1O	8	5	-11	1	.	0
CC(=O)Nc1ccc(NC(=O)C2Cc3c(-c4cccc(F)c4)ccnc3O2)cc1 (stereo unspecified)	2	37*	.	.	-1	4
Cc1ccc(-c2nnc(OCc3cccnc3)c3ccccc23)cc1	-3	-2	1	-1	29	0
CCOC(=O)/C(=C/C=C1\Sc2cc(C)c(C)cc2N1CC)C(C)=O	-4	23	-93	156*	-69	2
CSCCC(c1nc2ccccc2[nH]1)n1c(-c2ccc3ncccc3c2)nc2ccccc21 (stereo unspecified)	.	-17	.	.	.	.
NC(=O)c1ccsc1NC(=O)c1ccc([N+](=O)[O-])o1	78*	2	-2	6	63	0
CCc1nc2c(OCc3ccc(F)c(F)c3)cccn2c1N(C)C(=O)c1ccncc1	-2	8	.	.	-2	7
O=C1C2C3C=CC(C3)C2C(=O)N1CCCO (stereo unspecified)	-1	-1	69*	0	-11	-3
SMILES	Cardio protect	SKN-1 inh	CRFBP-R2 block	CRFR2-BP ag	TAG inh	hiPSC survival
COc1c(Cl)cc(-c2noc(C)c2C(=O)NCc2ccc3c(c2)OCO3)cc1Cl	0	6	-37	71*	11	2
COc1ccc2nc3cccc(OC)c3nc2c1	58*	-1	3	19	7	-1
Cc1ccc(O)c(C(=O)c2cc(C#N)c(=O)n(CC3CCCO3)c2)c1 (stereo unspecified)	-8	2	-18	-5	-15	0
CN(C(=O)CSc1nc2c(c(=O)[nH]1)CCCC2)C1CCCCC1	63*	13	-3	-1	.	0
COCCn1c(SCc2ccc(OC)c(F)c2)nc2ccccc2c1=O	-2	0	14	2	-35	0
O=C1CCC(C(=O)Nc2ccccc2N2CCOCC2)=NN1	6	1	67*	-2	1	1
O=C(NCc1ccc(F)c(F)c1)c1ccc(-c2ccc(F)c(F)c2)c2ccoc12	-5	80*	.	.	-11	4
CSc1ccccc1NC(=O)COC(=O)c1c[nH]c(=O)[nH]c1=O	-5	-9	-60	112*	0	1
O=C(Nc1cccc(Cl)c1)c1cccc(Oc2ccc([N+](=O)[O-])cc2Cl)c1	-29	-1	-6	0	.	0
CN1CCN(C(c2cccnc2)c2ccc3cccnc3c2O)CC1 (stereo unspecified)	62*	13	-1	-1	7	-3
O=[N+]([O-])c1ccc(-c2ccc(/C=N/Nc3nc(NCc4ccccc4)nc(N4CCOCC4)n3)o2)cc1	-12	0	-89	57*	-2	-3
COc1ccc(Nc2cccccc2=O)cc1	4	5	3	-1	2	-2
Cc1cnc(C(=O)OC(C(=O)Nc2cc(C(F)(F)F)ccc2Cl)c2ccccc2)cn1 (stereo unspecified)	-5	1	-10	-1	-53	0
CN(C)CCNC(=O)c1cccc(-c2cnc3c(NC=O)cc(/C=C/c4ccccc4)cn23)c1	-11	-3	.	.	22	-4
Cc1cc(=O)oc2c1ccc1oc(/C(=N/O)c3ccccc3)c(C)c12	-2	-8	118*	-1	-59	3
CCOc1ccc(-c2cc(C(=O)NC3CCCCC3)[nH]n2)c(C)c1	-4	9	.	.	-20	1
O=C(/C=C/c1cccs1)c1cc(Cl)ccc1O	-9	11	-20	-1	-7	-1
O=C(NC1CCCCC1)C1c2ccccc2OCC(=O)N1Cc1ccco1 (stereo unspecified)	.	1	.	.	.	0
CCN1CCN(Cc2ccc(NC(=O)c3ccc(C)c(NC(=O)c4ccc5n[nH]nc5c4)c3)cc2C(F)(F)F)CC1	-5	-16	-4	0	21	2
CC1=C(C(=O)N(C(C)C)C(C)C)CC(CC(=O)NC2CCCC2)C(=O)N1Cc1ccccc1 (stereo unspecified)	-1	-3	-1	6	-1	1
CCN(CC)c1ccc2cc(-c3nc(-c4ccc(OC)cc4)cs3)c(=O)oc2c1	.	.	-404	338*	.	.
COc1ccc(/C=N/Nc2nc(Nc3ccccc3)nc(N3CCCCC3)n2)cc1OC	13	37*	3	0	31	-2
COc1cccc2c1C(=O)c1c(O)c3c(c(O)c1C2=O)CC(O)(C(=O)CO)CC3OC1CC(N(C)C)C(O)C(C)O1 (stereo unspecified)	2	83	-102	91*	4	-4
O=C(COC(=O)c1cccc(NS(=O)(=O)/C=C/c2ccccc2)c1)Nc1ccccc1OC(F)F	-6	-7	-17	2	.	-1
